# Screening data as filed in PubChem BioAssay.
# An excerpt weighted towards active compounds, which were near 15% of everything screened.
# HCMV antiviral: qHTS Assay for inhibitors of the human cytomegalovirus (HCMV); HFF cells, HCMV-luciferase reporter, 72 h; active compounds read low; activity change, negative = inhibition, % at 57.5 µM; 410,000 compounds, 4.5% hits; in the data active means activity change below about -60%; inconclusive means no clear call, values can overlap the other calls; inactive means above about -39%; further: on the % scale 0 is the no-effect control and ±100 the full control effect
#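 Cell-based, HFFs, 1000 cells/well, 16 h 37C; cpds in DMSO + HCMV-luc, MOI 1 PFU/cell; 72 h 37C; OneGlo luminescence after 5 min RT; norm. to buffer vs Salinomycin 10uM.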
# HCV inh: qHTS Assay for Inhibitors of Hepatitis C Virus (HCV); Huh7.5.1 HCVcc-Cre infection, luciferase reporter, 44 h; Potency, µM (titrated, usually from 41.8 µM), for inactives: top-dose activity change, negative = inhibition, actives largely listed as inhibitors; 340,000 compounds, 3.4% hits; further: potency means the concentration at half of the fitted maximal effect; on the % scale 0 is the no-effect control and ±100 the full control effect
#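 Cells (1,000/well) were plated 4 h before compound, then infected with HCVcc-Cre virus (~0.5 moi). After 44 h further culture, infection was read as luciferase luminescence following a 15 min substrate incubation at room temperature.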
# Pf growth 48h: Primary qHTS for delayed death inhibitors of the malarial parasite plastid, 48 hour incubation; AID 504832, 2011; Potency, µM (series often up to 28.7 µM), for inactives: top-dose activity change, negative = inhibition, actives largely listed as inhibitors; 310,000 compounds, 5.9% hits; P. falciparum luciferase growth in erythrocytes, 48 h; further: potency means the concentration at half of the fitted maximal effect; on the % scale 0 is the no-effect control and ±100 the full control effect
#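 Luciferase-expressing P. falciparum in infected erythrocytes (2% hematocrit, 0.1% parasitemia final) in RPMI 1640/0.5% Albumax were exposed to compound for 48 hours at 37 C, 5% CO2; growth read as luminescence.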
# SARS PLpro yeast: qHTS of Yeast-based Assay for SARS-CoV PLP | Potency, µM (highest dose often 32.9 µM), inactives show at the highest dose activity, positive = growth rescue, usual class: activators | S. cerevisiae expressing SARS-CoV PLpro, growth rescue | 330,000 compounds, 0.19% hits; calls by dose curve; further: potency means the concentration at half of the fitted maximal effect; 0% is about no effect; nearly all actives have a fitted effect of over 55% in size
# Sm TGR inh: qHTS Assay for the Inhibitors of Schistosoma Mansoni Peroxiredoxins. 360,000 compounds, 3% hits. Schistosoma mansoni thioredoxin glutathione reductase (TGR), Q962Y6. Potency, µM (highest dose often 114 µM), without a hit: at the highest dose activity change, negative = inhibition, usual class: inhibitors. purified TGR, DTNB reduction, TNB absorbance 405 nm; further: potency means the concentration at half of the fitted maximal effect; on the % scale 0 is the no-effect control and ±100 the full control effect; nearly all actives have a fitted effect of over 60% in size
#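 Kinetic colorimetric format: TGR-catalysed, NADPH-driven DTNB reduction monitored via TNB absorbance. Enzyme dispensed at 20 nM; compound exposure 15 min at room temperature before reaction start.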
# Pf growth 96h: Primary qHTS for delayed death inhibitors of the malarial parasite plastid, 96 hour incubation | 320,000 compounds, 6.9% hits | P. falciparum luciferase reporter growth, 96 h | Potency, µM (titrated, usually from 28.7 µM), without a hit: at the highest dose activity change, negative = inhibition, hits mostly inhibitors; further: potency means the concentration at half of the fitted maximal effect; on the % scale 0 is the no-effect control and ±100 the full control effect
#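 Compounds incubated with erythrocytes infected by luciferase-expressing P. falciparum (2% hematocrit, 0.05% parasitemia final) for 96 hours, 37 C in 5% CO2. Growth inhibition scored as decreased luciferase luminescence.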
# * = called active by the depositor; ? = inconclusive; · = not tested or not shown; + = active, no number; [ ] = remark or other dose. Unless noted, the call rests on the fitted dose curve; in most records, active means well fitted curve in the direction sought with a large enough effect; inconclusive means small, poorly fitted or top-dose-only effect, or another doubt; inactive means no such curve, though single readings can be large; an effect the other way counts as inactive or inconclusive.
SMILES,HCMV antiviral,HCV inh,Pf growth 48h,SARS PLpro yeast,Sm TGR inh,Pf growth 96h
Cc1cccc(-c2ncc(CN3CCCC(CO)(Cc4ccccc4C)C3)cn2)c1 (configuration not stated),7.4,?,?,-1.6%,-10.2%,?
CCOc1ccc(CCNC(=O)c2ccccc2OCc2c(C)noc2C)cc1OCC,0.6,7.08µM*,?,-5.3%,-12.4%,?
O=C(/C=C/c1cn(CC(O)CN2CCCCC2)c2ccccc12)c1cccs1 (configuration not stated),-35.9,?,8.28µM*,22.1%,-19.0%,?
COc1ccccc1N1CCN(C(=O)c2cc3c(=O)n(Cc4ccco4)ccc3nc2C)CC1,-27.5,·,·,·,14.1µM*,·
CCCC(=O)c1cc(-c2nc3ccccc3n2C)n(C)c1,17.3,22.4µM*,-9.0%,-7.3%,-6.8%,·
CN(Cc1ccccc1)c1nc2c(c(=O)n(C)c(=O)n2C)n1CCCc1ccccc1,?,?,?,-11.1%,-11.2%,-26.8%
COc1ccccc1-n1nc(-c2ccccc2)c2cnc3cc(C(F)(F)F)ccc3c21,-4.9,·,·,·,-2.7%,·
COc1ccc(C)cc1NC(=O)Cn1c(=O)oc2cc(S(=O)(=O)NCc3ccccc3)ccc21,+,·,·,·,7.8%,·
COc1ccccc1C1c2c(-c3ccc(Cl)cc3)n[nH]c2C(=O)N1c1ccc(C)cc1 (configuration not stated),-105.0*,·,·,·,1.5%,·
Cc1ccnc(S(=O)(=O)Cc2ccc([N+](=O)[O-])cc2)n1,41.8,-7.0%,4.9%[0.00184 µM],-0.8%,?,?
Cc1cccc2sc(N(CCCN(C)C)C(=O)CN3C(=O)c4ccccc4C3=O)nc12,-33.7,-22.8%,25.4%,7.1%,12.7%,54.6%
CCOc1ccc(CCNS(=O)(=O)c2ccc3c(c2)oc(=O)n3C)cc1OCC,-25.6,11.3%,-3.4%,9.5%,-6.8%,13.1µM*
COc1ccc(NC(=O)C2CCN(S(=O)(=O)c3cn(C)nc3C)CC2)cc1,2.9,0.5%,6.6%,2.0%,-6.3%,?
COc1cc(OC)c(Nc2nc3ccccc3nc2-n2nc(C)cc2C)cc1Cl,-3.2,·,·,·,0.5%,·
O=C(Nc1ccc(C(=O)N2CCCC2)cc1)Nc1ccc(Cl)cc1Cl,-18.8,?,15.7%,-0.7%,0.5%,-5.3%
CCN(CC(=O)Nc1cc(Cl)ccc1C)C(=O)CCOc1ccccc1C,-14.4,-7.0%,?,-1.8%,35.5µM*,-24.3%
Cc1ccc(COc2ccsc2C(=O)O)cc1,15.1,6.1%,2.8%,-1.1%,0.0%,33.4%
Cc1noc(C)c1COC(=O)c1ccccc1Sc1ccccc1C#N,12.5,?,·,0.2%,-1.3%[11.4 µM],11.7µM*
CC(C)c1nc(SCC(=O)N2CC(=O)Nc3ccccc32)c2ccccc2n1,-87.2*,?,-18.1%,-0.7%,·,47.4%
CC(C)=C[C@@H]1C[C@H](C)[C@H]2CC[C@H](C)c3c(O)c(O)c(C)c1c32,-6.3,?,3.7µM*,1.7%,-33.2%,10.4µM*
Cc1ccc(NC(=O)C(c2ccccc2)N2CCN(CC(=O)N3CCOCC3)CC2)cc1 (configuration not stated),-7.7,1.3%,?,-1.1%,-21.7%,-27.2%
CCc1csc(CCNC(=O)C2CCC(=O)N(Cc3cccc(C(F)(F)F)c3)C2)n1 (configuration not stated),-27.2,26.6%,0.4%,1.1%,1.1%,-1.3%
COc1ccccc1NC(=O)Cn1c(=O)n(Cc2cccs2)c(=O)c2cccnc21,-64.3*,·,·,·,0.9%,·
O=C1[C@H]2[C@@H](c3ccc(Cl)cc3)N3C(=O)N(c4cccc(Br)c4)C(=O)[C@@]3(Cc3ccc(Cl)cc3)[C@H]2C(=O)N1C1CCCCC1,-22.9,-8.4%,?,3.8%,-7.8%,11.7µM*
O=C(Nc1cccc(S(=O)(=O)NC2=NCCC2)c1)c1cc(-c2ccco2)nc2ccccc12,8.2,?,?,-0.3%,17.8µM*,?
SMILES,HCMV antiviral,HCV inh,Pf growth 48h,SARS PLpro yeast,Sm TGR inh,Pf growth 96h
COc1ccccc1NC(=O)Cn1c(=O)n(CC2CCC(C(=O)NCCc3ccccc3)CC2)c(=O)c2ccccc21 (configuration not stated),48.0,·,·,·,-0.1%,·
CCCNC(=O)Cn1cnc2sc(C(=O)NCCN(CC)CC)c(C)c2c1=O,6.4,-7.0%,23.5%,2.7%,-15.0%,130.2%
Cn1cc(S(=O)(=O)N2CCCCCC2)cc1C(=O)N1CCN(c2ccccc2F)CC1,-6.3,·,·,·,7.8%,·
FC(F)(F)c1cccc(N2CCN(C(=S)NCC3CCCO3)CC2)c1 (configuration not stated),-65.0*,11.2µM*,?,-5.5%,-1.8%,40.6%
COc1cc(COCC(O)CN2CCN(CCN3C(=O)c4cccc5cccc(c45)C3=O)CC2)cc(OC)c1OC (configuration not stated),-75.5*,3.55µM*,?,24.2%,0.0%,?
CCC(CC)NC(=O)c1cc2c(C)nn(Cc3ccccc3Cl)c2s1,-32.9,?,13.1µM*,-2.6%,-5.3%,·
CN(Cc1ccccc1)Cc1nc2c(c(=O)n(C)c(=O)n2C)n1Cc1ccc(Cl)cc1,-16.8,14.1µM*,-26.4%,-2.5%,1.7%,-7.8%
Cc1cc(NC(=O)CCN2C(=O)C3C4C=CC(C4)C3C2=O)ccc1Br (configuration not stated),-68.3*,-0.9%,9.2%,-3.8%,6.9%,0.0%
Cc1nc2ccc(S(=O)(=O)NC(C(=O)NCc3ccco3)C(C)C)cc2s1 (configuration not stated),-64.5*,5.4%,-9.2%,0.4%,-12.5%,33.5%
CN(Cc1c(F)cccc1Cl)C(=O)CNC(=O)c1sc2ccccc2c1Cl,8.2,?,-6.6%,·,2.4%,-2.4%
CC(C)N1CCc2c(sc(NC(=O)c3ccc(C(=O)c4ccccc4)cc3)c2C(N)=O)C1,4.3,?,13.1µM*,-3.3%,0.8%,?
Cc1nnc(Sc2cc(NCCCO)c([N+](=O)[O-])c3nonc23)s1,57.3,10µM*,0.0%,2.9%,0.316µM*,?
Cc1c(C(=O)OC(C)C)sc(NC(=O)C2CCCO2)c1C(=O)OC(C)C (configuration not stated),22.8,?,·,2.6%,8.0%,9.28µM*
S=c1nc(C2CC2)n(-c2ccccc2)[nH]1,-15.3,4.2%,-5.6%,-2.1%,12.9%,6.1%
COc1ccc(-c2cc(NC=O)c3ncc(-c4cccc(OC)c4)n3c2)cc1,-14.0,·,·,·,·,·
CCNC(=O)c1ccc2nc(Cc3ccccc3)oc2c1,60.5,·,·,·,1.1%,·
CCOC(=O)N1CCC(NC(=O)c2cccn3c(=O)c4cc(Br)ccc4nc23)CC1,23.8,0.8%,2.62µM*,-14.5%,0.2%,58.7%
CCC(=O)OCCNc1cc(Sc2nc3ccccc3s2)c2nonc2c1[N+](=O)[O-],68.6,-28.2%,·,-31.6%,0.251µM*,-3.9%
COc1ccc(-n2c(COc3cccc4ccccc34)nnc2SCC(=O)NCc2ccco2)cc1,-35.2,?,2.94µM*,1.1%,-10.3%,-23.2%
O=C(Cn1cnc2ccccc2c1=O)NCCC(=O)Nc1ccc(F)cc1,21.0,1.0%,20.3%,3.2%,-2.3%,2.7%
